Inconclusive results are not listed. Calls of active or inactive are those of the source. Unless noted, the call rests on the fitted dose curve; in most records, active means well fitted curve in the direction sought with a large enough effect in the repeat runs; inconclusive means weak or mixed curves; inactive means no such curve, though single readings can be large; an effect the other way counts as inactive or inconclusive.
Assays:
[1] = target: Thyrotropin receptor (Homo sapiens) (UniProt P16473); experiment: qHTS assay to identify small molecule agonists of the thyroid stimulating hormone receptor (TSHR) signaling pathway (AID 1224843; calls by dose curve; further: nearly all actives have a fitted effect of over 45% in size)
In short: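 Agonist-mode screen: TSHR HEK293 cells received test chemicals for half an hour at room temperature, then HTRF cAMP detection reagents for one hour prior to fluorescence measurement. Each chemical ran as a 15-concentration series, triplicated.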

[2] = qHTS assay to identify small molecule agonists of the hypoxia (HIF-1) signaling pathway - cell viability counter screen (AID 1224844; calls by dose curve; further: nearly all actives have a fitted effect of over 50% in size)
In short: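 Same wells as the HIF-1 reporter screen; ME-180 cells carrying HRE-bla, 17 hr treatment at 37C; CellTiter-Glo luminescence read after 30 min at room temperature.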

[3] = qHTS assay to identify small molecule agonists of H2AX (AID 1224845; active means well fitted activation curve with a large enough effect in the signal ratio in the repeat runs, not every such curve was filed as active; the % refers to the signal ratio)
In short: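 Wild-type CHO-K1 cells, plated overnight, exposed 3hr at 37C to 15 concentrations (0.76% DMSO final). Lysed, then HTRF anti-pH2AX (S139) cryptate and anti-H2AX-d2 antibodies, 24 hr room temperature; 665/620 nm emission read.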

[4] = qHTS assay to identify small molecule agonists of the hypoxia (HIF-1) signaling pathway (AID 1224846; active means well fitted activation curve with a large enough effect in the signal ratio in the repeat runs, not every such curve was filed as active; the % refers to the signal ratio)
In short: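 In ME-180 cells bearing an HRE-bla construct, 17 h treatment with DMSO-dissolved compounds at 37C was followed by CCF4-AM loading to quantify reporter induction.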

[5] = qHTS assay to identify small molecule agonists of H2AX - cell viability counter screen (AID 1224847; calls by dose curve; further: top concentration of the series differs between compounds; nearly all actives have a fitted effect of over 30% in size)
In short: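 CHO-K1 cells plated overnight at 37C, then exposed 3 h at 37C to compounds at 15 concentrations (0.76% DMSO final). Viability by CellTiter-Glo luminescence after 30 min at room temperature.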

[6] = qHTS assay to identify small molecule antagonists of the estrogen related receptor (ERR) signaling pathway from Tox21 library (AID 1224848); further: nearly all actives have a fitted effect of over 50% in size
In short: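 Quantitative high-throughput format: ERR reporter cells (2,000/well) pre-incubated 6 h, treated 18 h at 37 C with compounds in DMSO alongside positive and negative controls, then read by ONE-Glo luminescence.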

[7] = qHTS assay to identify small molecule agonists of the estrogen related receptor (ERR) signaling pathway from Tox21 library (AID 1224849; calls by dose curve; further: nearly all actives have a fitted effect of over 15% in size); conditions: ERR reporter cell line, ONE-Glo luciferase, 18 h; at 92.4 µM (top of the series) unless noted
In short: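 Reporter cells (ERR, NTP source) treated with Tox21 10K compounds 18 h, 37 C. Readout: ONE-Glo luminescence, 30 min RT.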

[8] = qHTS RealTime-Glo MT Cell Viability Assay in HepG2 cells - 24 hour (AID 1224867); further: nearly all actives have a fitted effect of over 50% in size
In short: (§1)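 HepG2 cells (600/well) were dispensed with RealTime-Glo reagents, incubated 5 h at 37 °C, then treated with compounds in DMSO for up to 40 h. Nonlytic NanoLuc luminescence reflecting viable cells was read at each stated time point.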

[9] = qHTS RealTime-Glo MT Cell Viability Assay in HEK293 cells - 32 hour (AID 1224868); further: top concentration of the series differs between compounds; nearly all actives have a fitted effect of over 50% in size
In short: (§2)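 HEK293 cells seeded with NanoLuc/prosubstrate reagent, rested 5 h at 37 C, then dosed and kept at 37 C up to 40 h. Nonlytic real-time luminescence from viable cells read at 0, 8, 16, 24, 32 and 40 h.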

[10] = A CellTox Green Cytotoxicity Assay to monitor cytotoxicity in HEK293 cells - 0 hour (AID 1224869); further: nearly all actives have a fitted effect of over 50% in size
In short: (§3)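 Homogeneous no-lysis format: HEK293 cell suspension mixed with CellTox Green reagent, seeded, incubated 5 h at 37 C/5% CO2, then dosed by pintool with compound in DMSO.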

[11] = qHTS RealTime-Glo MT Cell Viability Assay in HepG2 cells - 40 hour (AID 1224870); further: nearly all actives have a fitted effect of over 50% in size
In short: (§4)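 HepG2 cells (600/well) mixed with RealTime-Glo MT reagent, settled 5 h at 37 C/5% CO2 before compound addition. Nonlytic NanoLuc luminescence from viable-cell prosubstrate reduction read repeatedly during 40 h treatment at 37 C.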

[12] = A CellTox Green Cytotoxicity Assay to monitor cytotoxicity in HEK293 cells - 40 hour (AID 1224871); further: nearly all actives have a fitted effect of over 45% in size
In short: as §3

[13] = qHTS RealTime-Glo MT Cell Viability Assay in HEK293 cells - 16 hour (AID 1224872)
In short: as §2

[14] = qHTS RealTime-Glo MT Cell Viability Assay in HepG2 cells - 8 hour (AID 1224873); further: nearly all actives have a fitted effect of over 55% in size
In short: as §4

[15] = qHTS RealTime-Glo MT Cell Viability Assay in HEK293 cells - 40 hour (AID 1224874); conditions: RealTime-Glo luminescence; max response: active compounds read low; further: nearly all actives have a fitted effect of over 50% in size
In short: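 Measured as luminescence from the same continuously cultured HEK293 wells at successive time points (0, 8, 16, 24, 32, 40 h) after compound addition. Reagent present from seeding; dosing at 5 h; incubation 37 C.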

[16] = A CellTox Green Cytotoxicity Assay to monitor cytotoxicity in HEK293 cells - 24 hour (AID 1224875); further: nearly all actives have a fitted effect of over 45% in size
In short: as §3

[17] = A CellTox Green Cytotoxicity Assay to monitor cytotoxicity in HepG2 cells - 16 hour (AID 1224876); further: nearly all actives have a fitted effect of over 45% in size
In short: (§5)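 Fluorescent DNA-binding dye, 600 HepG2 cells/well, 5 h preincubation then compound in DMSO; same plates read at 0–40 h, 37 C.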

[18] = A CellTox Green Cytotoxicity Assay to monitor cytotoxicity in HepG2 cells - 24 hour (AID 1224878); further: nearly all actives have a fitted effect of over 45% in size
In short: as §5

[19] = A CellTox Green Cytotoxicity Assay to monitor cytotoxicity in HepG2 cells - 40 hour (AID 1224879); further: nearly all actives have a fitted effect of over 40% in size
In short: as §5

[20] = qHTS RealTime-Glo MT Cell Viability Assay in HepG2 cells - 32 hour (AID 1224877); further: nearly all actives have a fitted effect of over 55% in size
In short: as §1
On the % scale 0 is the no-effect control and ±100 the full control effect.

Thyrotropin receptor (Homo sapiens), sequence (P16473 whole entry, looked up): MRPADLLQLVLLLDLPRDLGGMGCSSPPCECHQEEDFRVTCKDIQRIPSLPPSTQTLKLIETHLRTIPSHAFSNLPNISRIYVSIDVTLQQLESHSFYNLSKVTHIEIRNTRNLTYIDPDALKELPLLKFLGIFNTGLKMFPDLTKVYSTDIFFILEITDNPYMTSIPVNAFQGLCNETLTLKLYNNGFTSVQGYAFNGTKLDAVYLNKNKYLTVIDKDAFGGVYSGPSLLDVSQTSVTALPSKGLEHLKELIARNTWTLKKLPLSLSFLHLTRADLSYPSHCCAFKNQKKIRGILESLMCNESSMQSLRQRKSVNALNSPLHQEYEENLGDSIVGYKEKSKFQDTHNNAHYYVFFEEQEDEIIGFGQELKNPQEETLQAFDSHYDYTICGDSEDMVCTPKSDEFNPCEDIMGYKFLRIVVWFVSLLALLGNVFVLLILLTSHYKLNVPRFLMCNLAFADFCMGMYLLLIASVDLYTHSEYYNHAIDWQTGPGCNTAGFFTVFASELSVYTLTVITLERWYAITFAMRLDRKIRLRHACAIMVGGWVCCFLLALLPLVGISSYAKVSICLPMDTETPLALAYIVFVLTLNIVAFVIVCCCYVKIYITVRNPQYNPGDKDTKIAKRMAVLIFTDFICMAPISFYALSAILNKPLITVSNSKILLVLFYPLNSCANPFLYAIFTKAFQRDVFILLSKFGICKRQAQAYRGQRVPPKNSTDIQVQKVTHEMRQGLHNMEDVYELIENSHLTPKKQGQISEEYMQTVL

N[C@@H](CCC(=O)Nc1ccc([N+](=O)[O-])cc1)C(=O)O
inactive: Potency [1] | outcome [2] | outcome [3] | outcome [4] | Potency [5] | Potency [6] | activity change, positive = activation [7] -15.8% | outcome [8] | Potency [9] | outcome [10] | outcome [11] | Potency [12] | Potency [13] | outcome [14] | max response [15] -16.1% | outcome [16] | outcome [17] | outcome [18] | Potency [19]

CC(=O)NCc1c(I)c(NC(C)=O)c(I)c(C(=O)O)c1I
inactive: Potency [1] | outcome [2] | outcome [3] | outcome [4] | Potency [5] | Potency [6] | activity change, positive = activation [7] 6.18% [at 42.5 µM] | outcome [8] | Potency [9] | outcome [10] | outcome [11] | Potency [12] | Potency [13] | outcome [14] | max response [15] 3.65% | outcome [16] | outcome [20]

O=C(OCc1ccccc1)C(=O)OCc1ccccc1
inactive: Potency [1] | outcome [2] | outcome [3] | outcome [4] | Potency [5] | Potency [6] | activity change, positive = activation [7] 0.466% | outcome [8] | Potency [9] | outcome [10] | outcome [11] | Potency [12] | Potency [13] | outcome [14] | max response [15] 1.62% | outcome [16] | outcome [17] | outcome [20] | outcome [18] | Potency [19]

CCCCCCCCOS(=O)(=O)O
inactive: Potency [1] | outcome [2] | outcome [3] | outcome [4] | Potency [5] | Potency [6] | activity change, positive = activation [7] 6.25% | outcome [8] | Potency [9] | outcome [10] | outcome [11] | Potency [12] | Potency [13] | outcome [14] | max response [15] 2.61% | outcome [16] | outcome [17] | outcome [20] | outcome [18] | Potency [19]

Cc1ccc2ccc(Cl)cc2n1
inactive: Potency [1] | outcome [2] | outcome [3] | outcome [4] | Potency [5] | outcome [8] | Potency [9] | outcome [10] | outcome [11] | Potency [12] | Potency [13] | outcome [14] | max response [15] 6.03% | outcome [16] | outcome [17] | outcome [20] | outcome [18] | Potency [19]

Cc1ccccc1N=O
inactive: Potency [1] | outcome [2] | outcome [3] | outcome [4] | Potency [5] | Potency [6] | activity change, positive = activation [7] 6.56% | outcome [8] | Potency [9] | outcome [10] | Potency [12] | Potency [13] | outcome [14] | max response [15] 9.08% | outcome [16] | outcome [17] | outcome [20] | Potency [19]

Reference: PubChem BioAssay (Tox21)
